# Experimental data: PubChem BioAssay (NCATS)
# “And” between values parts separate entries of the source, which are not always exact repeats. Identical values can stand only once. Inconclusive results are not listed. A structure can be active in one record and inactive in another. The source made the active and inactive calls. Unless noted, calls come from the whole dose curve; as a rule, active = well fitted curve in either direction with a large enough effect (not every such curve was filed as active); inconclusive = small, poorly fitted or top-dose-only effect, or another doubt; inactive = flat fitted curve, though single readings scatter.
# Columns and labels:
# [1] = Stat Signaling Pathway (AID 446); conditions: ME-180 SIE beta-lactamase reporter, IL-6 stimulated, 5 h;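 note: ME-180 cervical cancer cells given 40 pM IL-6 alongside compound; SIE-controlled beta-lactamase reporter measured as 460/530 nm FRET emission ratio; % is set by controls: 0 for no effect and ±100 for the full control effect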
# How it was run: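 Reporter line: ME-180 cervical carcinoma, SIE-beta-lactamase. Treatment: compound with 40 pM IL-6, 5 hrs, 37 C, in low-serum OPTI-MEM with 10 mM HEPES pH 7.3. Detection: 460/530 nm fluorescence.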
# [2] = target: Glucocorticoid receptor (Homo sapiens) (UniProt P04150); assay: GR-GFP Redistribution (AID 450;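 active = compounds whose dose series gives a full or clear partial fitted curve of increased nuclear translocation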; note: potency is the fitted concentration of half-maximal effect); conditions: U2OS GR-GFP nuclear translocation, laser cytometry, 2 h
# Chain of Glucocorticoid receptor (Homo sapiens) (P04150 whole entry, looked up, the tested form may be a part): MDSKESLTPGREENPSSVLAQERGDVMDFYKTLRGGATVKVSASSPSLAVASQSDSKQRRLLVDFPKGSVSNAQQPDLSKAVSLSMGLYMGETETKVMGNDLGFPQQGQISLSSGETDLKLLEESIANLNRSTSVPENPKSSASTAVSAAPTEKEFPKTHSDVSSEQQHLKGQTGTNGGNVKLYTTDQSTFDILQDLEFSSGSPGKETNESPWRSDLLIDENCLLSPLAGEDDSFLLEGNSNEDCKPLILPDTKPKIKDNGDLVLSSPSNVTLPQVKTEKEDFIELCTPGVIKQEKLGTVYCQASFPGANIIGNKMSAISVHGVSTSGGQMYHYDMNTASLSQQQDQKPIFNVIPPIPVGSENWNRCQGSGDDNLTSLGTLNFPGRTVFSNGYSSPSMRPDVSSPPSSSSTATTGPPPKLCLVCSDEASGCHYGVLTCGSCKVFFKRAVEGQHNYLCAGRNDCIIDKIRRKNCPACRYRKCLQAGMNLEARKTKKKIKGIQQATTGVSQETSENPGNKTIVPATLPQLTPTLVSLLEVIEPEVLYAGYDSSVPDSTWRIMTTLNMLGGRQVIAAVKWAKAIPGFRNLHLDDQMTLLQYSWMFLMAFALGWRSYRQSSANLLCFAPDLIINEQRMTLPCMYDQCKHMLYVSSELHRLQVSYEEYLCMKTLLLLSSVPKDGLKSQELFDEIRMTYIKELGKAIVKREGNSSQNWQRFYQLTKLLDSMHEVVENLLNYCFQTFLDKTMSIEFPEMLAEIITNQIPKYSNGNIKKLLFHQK
# [3] = target: Glucocorticoid receptor (Homo sapiens) (UniProt P04150); assay: GR-EFC Redistribution (AID 451; calls by dose curve; note: potency is the fitted concentration of half-maximal effect); conditions: CHO-K1 GR-EFC translocation, beta-gal luminescence, 2 h
# How it was run: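 CHO-K1 cells expressing nuclear EA and GR-ED fragments of b-gal; compounds titrated up to 46 uM final, 2 h at 37 C. GR nuclear translocation read as complemented b-gal luminescence after 1 h RT detection.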
# [4] = target: Mitogen-activated protein kinase 10 (Mus musculus) (UniProt Q61831); assay: JNK3 AlphaScreen Assay (AID 530);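 note: kinase came from lysate of stimulated human HepG2 cells; signal reports phosphorylation of biotinylated GST-cJun 1-79 at Ser73 with 10 µM ATP; % is set by controls: 0 for no effect and ±100 for the full control effect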
# How it was run: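 Pre-activated (IL-1β/TNFα) JNK3 in HepG2 lysates phosphorylates biotin-GST-cJun(1-79), 10 uM ATP; anti-phospho-cJun(Ser73) AlphaScreen read at room temperature, pH 7.6 Tris buffer. Compounds pre-incubated 15 min as titrations.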
# [5] = target: 3',5'-cyclic-AMP phosphodiesterase 4B (Homo sapiens) (UniProt Q07343); assay: qHTS Assay for Inhibitors of PDE-IV (AID 607; active = well fitted activation curve with a large enough effect in the main read-out, with a control signal flat, not every such curve was filed as active; note: potency is the fitted concentration of half-maximal effect)
# Chain of 3',5'-cyclic-AMP phosphodiesterase 4B (Homo sapiens) (Q07343 whole entry, looked up): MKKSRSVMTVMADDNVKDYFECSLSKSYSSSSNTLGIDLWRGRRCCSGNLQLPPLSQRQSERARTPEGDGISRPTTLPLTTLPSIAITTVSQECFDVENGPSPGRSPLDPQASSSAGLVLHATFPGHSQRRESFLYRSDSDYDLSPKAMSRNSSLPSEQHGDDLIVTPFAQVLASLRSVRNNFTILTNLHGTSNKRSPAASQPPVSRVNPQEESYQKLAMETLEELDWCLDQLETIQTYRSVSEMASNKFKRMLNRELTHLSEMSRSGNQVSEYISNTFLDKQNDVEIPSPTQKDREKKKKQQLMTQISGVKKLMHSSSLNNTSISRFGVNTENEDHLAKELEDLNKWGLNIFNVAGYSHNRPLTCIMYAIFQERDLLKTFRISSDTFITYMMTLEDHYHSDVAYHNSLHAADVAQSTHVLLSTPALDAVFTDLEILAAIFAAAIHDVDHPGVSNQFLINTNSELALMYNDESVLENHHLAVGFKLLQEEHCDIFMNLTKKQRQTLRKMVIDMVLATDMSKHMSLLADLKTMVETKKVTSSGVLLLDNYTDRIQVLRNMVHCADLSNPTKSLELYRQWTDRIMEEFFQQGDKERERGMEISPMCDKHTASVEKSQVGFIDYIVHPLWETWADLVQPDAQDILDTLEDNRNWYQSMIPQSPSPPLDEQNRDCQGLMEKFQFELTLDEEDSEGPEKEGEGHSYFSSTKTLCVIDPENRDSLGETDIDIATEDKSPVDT
# How it was run: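 Cell-based read-out of cAMP via a modified cyclic nucleotide-gated channel and membrane potential dye (535/590 nm) in HEK293 cells expressing PDE4 endogenously. Compounds tested up to 22.9 uM final; 100 uM RO 20-1724 reference.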
# [6] = Cell Viability - N2a (AID 540; active = well fitted curve in the direction sought with a large enough effect; an effect the other way counts as inactive or inconclusive;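 note: plate controls were DMSO alone for no effect and tamoxifen control for full effect; nearly all actives have a fitted effect of over 45% in size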)
# How it was run: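 Mouse neuroblastoma N2a cells, 1500/well, exposed to compounds 40 h at 37 °C in complete medium. Viability measured as cellular ATP by CellTiter-Glo luminescence; AC50 from Hill fits of concentration-response.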
# [7] = Cell Viability - NIH 3T3 (AID 541; active = well fitted curve in the direction sought with a large enough effect; an effect the other way counts as inactive or inconclusive;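 note: plate controls were DMSO alone for no effect and tamoxifen positive control for full effect; nearly all actives have a fitted effect of over 25% in size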)
# How it was run: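 Mouse NIH 3T3 fibroblasts, 1000 cells/well, rested 5 hr at 37 °C, then exposed to compound for 40 hr at 37 °C in complete medium. Viability read as intracellular ATP by CellTiter-Glo luminescence; AC50 from Hill-equation fits of concentration-response data.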
# [8] = Cell Viability - HUV-EC-C (AID 542; active = well fitted curve in the direction sought with a large enough effect; an effect the other way counts as inactive or inconclusive; note: % is set by controls: 0 for no effect and ±100 for the full control effect; nearly all actives have a fitted effect of over 35% in size)
# How it was run: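 HUV-EC-C human vascular endothelial cells, 1000/well, exposed to compound for 40 hr at 37 °C in complete medium. Intracellular ATP was read by CellTiter-Glo luminescence. AC50 came from Hill-equation fits of concentration-response data.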
# [9] = Cell Viability - H-4-II-E (AID 543; active = well fitted curve in the direction sought with a large enough effect; an effect the other way counts as inactive or inconclusive; note: % is set by controls: 0 for no effect and ±100 for the full control effect; nearly all actives have a fitted effect of over 35% in size)
# How it was run: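 Rat hepatoma H-4-II-E cells, 1500 per well, treated 40 h at 37 °C in complete medium. Cellular ATP read by CellTiter-Glo luminescence; AC50 from Hill fits of concentration-response.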
# [10] = Cell Viability - SH-SY5Y (AID 544; active = well fitted curve in the direction sought with a large enough effect; an effect the other way counts as inactive or inconclusive;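 note: 0% = DMSO alone and -100% = 100 µM tamoxifen; nearly all actives have a fitted effect of over 55% in size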)
# How it was run: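 SH-SY5Y human neuroblastoma cells (1500/well) incubated 5 h, then compound-treated 40 h at 37 °C in complete medium. Viability read as intracellular ATP by CellTiter-Glo luminescence after 20 min; AC50 from Hill-equation fits of qHTS concentration-response.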
# [11] = Cell Viability - Renal Proximal Tubule (AID 545; active = well fitted curve in the direction sought with a large enough effect; an effect the other way counts as inactive or inconclusive;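 note: 0% = DMSO only and -100% = 100 µM tamoxifen; nearly all actives have a fitted effect of over 40% in size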)
# How it was run: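 In this qHTS format, normal rat kidney-derived proximal tubule cells in complete culture medium receive compound titrations, then sit 40 hours at 37 °C before luciferase-based ATP quantitation; potency is reported as AC50 from concentration-response curves.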
# [12] = Cell Viability - Mesenchymal (AID 546; active = well fitted curve in the direction sought with a large enough effect; an effect the other way counts as inactive or inconclusive;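 note: cells exposed to compound for 40 hours before reading; 0% = DMSO only and -100% = 100 µM tamoxifen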)
# How it was run: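 Human kidney mesenchymal cells from normal renal glomeruli, 1000 cells/well, rested 5 hr at 37 °C, then treated 40 hr at 37 °C in complete medium. Cellular ATP read by CellTiter-Glo luminescence; AC50 from Hill-equation fits.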
# [13] = Cellular Toxicity (caspase-3) HepG2 (AID 654; active = well fitted curve in the direction sought with a large enough effect; an effect the other way counts as inactive or inconclusive;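 note: cells exposed to compound for 16 hours before reading; 0% = DMSO alone and 100% = caspase signal from 100 µM tamoxifen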)
# How it was run: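 HepG2 cells (1500/well) were treated 16 h at 37 °C in complete medium, then caspase 3/7 activity was read by Caspase-Glo luminescence. Data were normalized to DMSO and 100 uM tamoxifen; AC50 came from Hill-equation fits of qHTS concentration-response.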
# [14] = Cellular Toxicity (caspase-3) Jurkat (AID 655; active = well fitted curve in the direction sought with a large enough effect; an effect the other way counts as inactive or inconclusive;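 note: cells exposed to compound for 16 h at 37 °C before reading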)
# How it was run: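 qHTS in human Jurkat T-cell leukemia line: 16 hr compound treatment at 37 °C, caspase-3/7 activity measured by Caspase-Glo luminescence. AC50 derived from Hill equation.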
# [15] = Cellular Toxicity (caspase-3) HUV-EC-C (AID 656; active = well fitted curve in the direction sought with a large enough effect; an effect the other way counts as inactive or inconclusive;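 note: 0% = DMSO basal and 100% = 100 µM tamoxifen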)
# How it was run: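 Concentration-dependent caspase 3/7 induction was assessed in HUV-EC-C cells exposed for 16 hours. Data scaled between DMSO and tamoxifen (100 uM) controls.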
# [16] = Cellular Toxicity (caspase-3) SHSY5Y (AID 657; active = well fitted curve in the direction sought with a large enough effect; an effect the other way counts as inactive or inconclusive)
# How it was run: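 Readout: caspase-cleaved peptide-aminoluciferin substrate driving luciferase light in SH-SY5Y neuroblastoma cells after 16 h treatment. Response normalized to DMSO and 10 uM staurosporine controls.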
# [17] = Cellular Toxicity (caspase-3) BJ (AID 658; active = well fitted curve in the direction sought with a large enough effect; an effect the other way counts as inactive or inconclusive;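 note: 0% = DMSO basal and 100% = 10 µM staurosporine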)
# How it was run: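 BJ human foreskin fibroblasts, 1000 cells/well, treated 16 hours at 37 °C in complete medium; caspase 3/7 activity by Caspase-Glo luminescence after 1 hr at room temperature. Normalized to DMSO and 10 uM staurosporine; AC50 from Hill fits.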
# [18] = Cellular Toxicity (caspase-3) MRC-5 (AID 659; active = well fitted curve in the direction sought with a large enough effect; an effect the other way counts as inactive or inconclusive;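 note: 0% = DMSO basal and 100% = 10 µM staurosporine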)
# How it was run: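 MRC-5 human normal lung fibroblasts, 1500 cells/well, treated 16 h at 37 °C in complete medium. Caspase 3/7 measured by Caspase-Glo luminescence after 1 h at room temperature. Normalized to DMSO and 10 uM staurosporine; AC50 from Hill fit.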
# [19] = Cellular Toxicity (caspase-3) Mesangial (AID 660; active = well fitted curve in the direction sought with a large enough effect; an effect the other way counts as inactive or inconclusive;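 note: cells exposed to compound for 16 h before the caspase read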)
# How it was run: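 Human renal glomerular mesangial cells, 1000/well, 5 h at 37 C before 16 h compound treatment. Caspase-Glo 3/7 luminescence after 20 min; normalized to DMSO and 100 uM tamoxifen, AC50 from Hill fit.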
# [20] = Cellular Toxicity (caspase-3) SK-N-SH (AID 661; active = well fitted curve in the direction sought with a large enough effect; an effect the other way counts as inactive or inconclusive;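 note: 0% = DMSO basal and 100% = 10 µM staurosporine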)
# How it was run: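 Human SK-N-SH neuroblastoma cells, 1500/well, were exposed to compounds for 16 hours at 37 °C. Caspase-Glo 3/7 luminescence was normalized to DMSO (basal) and 10 uM staurosporine (100%), and AC50 came from a Hill fit.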
# [21] = at 38 µM (top of the series) unless noted
smiles,measurement,setting,value
O=C(O)Cc1ccc(O)c(O)c1,"activity, negative = inhibition",[1]; [21],18.6% (inactive)
same,Potency,[2],> 46 µM (inactive)
same,Potency,[3],> 46 µM (inactive)
same,outcome,[4],inactive
same,Potency,[5],inactive
COc1ccccc1N1CCN(CCCNc2c(C)c(=O)n(C)c(=O)n2C)CC1,"activity, negative = inhibition",[1]; [21],0.762% (inactive)
same,Potency,[2],> 46 µM (inactive)
CC(C)Cn1c(=O)n(C)c(=O)c2[nH]cnc21,"activity, negative = inhibition",[1]; [21],-25.6% (inactive)
same,Potency,[2],> 46 µM (inactive)
same,Potency,[3],> 46 µM (inactive)
same,outcome,[4],inactive
COCc1nc2c([nH]1)c(=O)n(C)c(=O)n2CC(C)C,"activity, negative = inhibition",[1]; [21],-22% (inactive)
same,Potency,[2],> 46 µM (inactive)
same,Potency,[3],> 46 µM (inactive)
same,outcome,[4],inactive
same,Potency,[5],inactive
O=c1ccc2c(OCCCCc3ccccc3)c3ccoc3cc2o1,"activity, negative = inhibition",[1]; [21],3.59% (inactive)
same,Potency,[2],> 46 µM (inactive)
same,Potency,[3],> 46 µM (inactive)
N#CC(C#N)=C(N)/C(C#N)=C/c1ccc(O)cc1,"activity, negative = inhibition",[1]; [21],5.06% (inactive)
same,Potency,[2],> 46 µM (inactive)
same,Potency,[3],> 46 µM (inactive)
same,outcome,[4],inactive
same,Potency,[5],inactive
CC(C)NCC(O)COc1ccc(CC(N)=O)cc1 (centres undefined),"activity, negative = inhibition",[1]; [21],14% [at 17.2 µM] (inactive)
O=C(O)/C=C/c1ccc(O)c(O)c1,"activity, negative = inhibition",[1]; [21],-8.31% [at 17.2 µM] (inactive)
same,Potency,[2],> 20.6 µM (inactive)
CCCn1c(=O)c2[nH]c(C3CCCC3)nc2n(CCC)c1=O,"activity, negative = inhibition",[1]; at 17.2 µM (top of the series),-4.29% (inactive)
same,"activity, negative = inhibition",[1]; at 38 µM (top of the series),-11.4% (inactive)
same,Potency,[2],> 46 µM (inactive) and > 20.6 µM (inactive)
same,Potency,[3],> 46 µM (inactive)
same,outcome,[4],inactive
same,Potency,[5],5.01 µM (active) and inactive
NC1(C(=O)O)CCCCC1,"activity, negative = inhibition",[1]; [21],9.73% (inactive)
same,Potency,[2],> 46 µM (inactive)
same,Potency,[3],> 46 µM (inactive)
same,Potency,[5],inactive
CC[N+](CC)(CC)CC(=O)Nc1c(C)cccc1C,"activity, negative = inhibition",[1]; [21],-19.8% (inactive)
same,Potency,[2],> 46 µM (inactive)
same,Potency,[3],> 46 µM (inactive)
same,outcome,[4],inactive
same,Potency,[5],inactive
C[C@H](NC(=O)/C(C#N)=C/c1ccc(O)c(O)c1)c1ccccc1,"activity, negative = inhibition",[1]; [21],-15.4% (inactive)
same,Potency,[2],> 46 µM (inactive)
same,Potency,[3],> 46 µM (inactive)
same,Potency,[5],inactive
Cc1nc2c(OCc3ccccc3)cccn2c1CC#N,"activity, negative = inhibition",[1]; [21],-13.9% (inactive)
same,Potency,[2],> 46 µM (inactive)
same,Potency,[3],> 46 µM (inactive)
same,outcome,[4],inactive
same,Potency,[5],inactive
CNc1cc(NS(=O)(=O)c2ccc(N)cc2)nc(NC)n1,"activity, negative = inhibition",[1]; [21],13.2% (inactive)
same,Potency,[2],> 46 µM (inactive)
same,Potency,[3],> 46 µM (inactive)
same,Potency,[5],inactive
CN[C@H](CC(=O)O)C(=O)O,"activity, negative = inhibition",[1]; [21],2.84% (inactive)
same,Potency,[2],> 46 µM (inactive)
same,Potency,[3],> 46 µM (inactive)
same,outcome,[4],inactive
same,Potency,[5],inactive
NOCC(=O)O,"activity, negative = inhibition",[1]; [21],4.25% (inactive)
same,Potency,[2],> 46 µM (inactive)
same,Potency,[3],> 46 µM (inactive)
same,Potency,[5],inactive
Nc1ncnc2c1ncn2C1CCCC1,"activity, negative = inhibition",[1]; [21],8.7% (inactive)
same,Potency,[2],> 46 µM (inactive)
same,Potency,[3],> 46 µM (inactive)
same,outcome,[4],inactive
same,Potency,[5],inactive
N[C@@H](Cc1c[nH]c2ccccc12)C(=O)O,"activity, negative = inhibition",[1]; [21],-9.87% (inactive)
same,Potency,[2],> 46 µM (inactive)
same,Potency,[3],> 46 µM (inactive)
same,outcome,[4],inactive
same,Potency,[5],inactive
Cc1nc(N=Nc2ccc(C(=O)O)cc2)c(COP(=O)(O)O)c(C=O)c1O,"activity, negative = inhibition",[1]; [21],-19.4% (inactive)
same,Potency,[2],> 46 µM (inactive)
same,Potency,[3],> 46 µM (inactive)
same,Potency,[5],inactive
O=C(O)c1cc(=O)cc(C(=O)O)[nH]1,"activity, negative = inhibition",[1]; [21],10.8% (inactive)
same,Potency,[2],> 46 µM (inactive)
same,Potency,[3],> 46 µM (inactive)
same,outcome,[4],inactive
same,Potency,[5],inactive
NS(=O)(=O)c1cccc2c1c([N+](=O)[O-])cc1nc(O)c(O)nc12,"activity, negative = inhibition",[1]; [21],-3.69% (inactive)
same,Potency,[2],> 46 µM (inactive)
same,Potency,[3],> 46 µM (inactive)
same,Potency,[5],inactive
Cn1c(=O)c2[nH]c(-c3ccc(S(=O)(=O)O)cc3)nc2n(C)c1=O,"activity, negative = inhibition",[1]; [21],18% (inactive)
same,Potency,[2],> 46 µM (inactive)
same,Potency,[3],> 46 µM (inactive)
same,outcome,[4],inactive
same,Potency,[5],inactive
O=c1[nH]ccc2c(O)cccc12,"activity, negative = inhibition",[1]; [21],-2.82% (inactive)
same,Potency,[2],> 46 µM (inactive)
same,Potency,[3],> 46 µM (inactive)
same,Potency,[5],inactive
NC(N)=[N+]1CCc2ccccc2C1,"activity, negative = inhibition",[1]; [21],19.1% (inactive)
same,Potency,[2],> 46 µM (inactive)
same,Potency,[3],> 46 µM (inactive)
same,Potency,[5],inactive
CCCCCCC/C=C\CCCCCCCCC(=O)O,"activity, negative = inhibition",[1]; [21],-1.08% (inactive)
same,Potency,[2],> 46 µM (inactive)
same,Potency,[3],> 46 µM (inactive)
same,outcome,[4],inactive
same,Potency,[5],inactive
CC(=O)C(C)=O,"activity, negative = inhibition",[1]; [21],31.9% (inactive)
same,Potency,[2],> 46 µM (inactive)
same,Potency,[3],> 46 µM (inactive)
same,outcome,[6],inactive
same,outcome,[7],inactive
same,outcome,[8],inactive
same,outcome,[9],inactive
same,outcome,[10],inactive
same,outcome,[11],inactive
same,outcome,[12],inactive
same,Potency,[5],inactive
same,outcome,[13],inactive
same,outcome,[14],inactive
same,outcome,[15],inactive
same,outcome,[16],inactive
same,outcome,[17],inactive
same,outcome,[18],inactive
same,outcome,[19],inactive
same,outcome,[20],inactive
O=C(O)/C(=C/c1c(C(=O)O)[nH]c2cc(Cl)cc(Cl)c12)c1ccccc1,"activity, negative = inhibition",[1]; [21],10.5% (inactive)
same,Potency,[2],> 46 µM (inactive)
same,Potency,[3],> 46 µM (inactive)
same,outcome,[4],inactive
same,Potency,[5],inactive
NC(N)=NC(N)=Nc1cccc(Cl)c1,"activity, negative = inhibition",[1]; [21],15.9% (inactive)
same,Potency,[2],> 46 µM (inactive)
same,Potency,[3],> 46 µM (inactive)
same,outcome,[4],inactive
same,Potency,[5],inactive
